In PubChem BioAssay AID651642 (Sanford-Burnham Center for Chemical Genomics, 2012) one finds outcome data, which are given here for 32 compounds.

Calls of active or inactive are those of the source.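 How the source made its calls: active means average half-effect concentration of 10 µM or less in every one of the four cell panels; inactive means the rest.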

This experiment relates to H9c2. Put plainly: protection of cardiomyocytes from stress damage, SAR follow-up, cell-based, panel, H9c2 and HL-1, H2O2, 2-deoxyglucose, ATP luminescence (AID 651642). The note with it: H9c2/HL-1 cardiomyocyte 2-deoxyglucose damage, mean of runs, with 2-deoxyglucose.
For `CCOC(=O)c1ccccc1NC(=O)c1cc(-c2cc(OC)c(OC)c(OC)c2)nc2ccccc12`, the call was inactive.
For the compound `COc1cc(-c2cc(C(=O)NCC(=O)Nc3cccc(C(C)=O)c3)c3cccc(Cl)c3n2)cc(OC)c1OC`, the compound was classed as inactive.
Next, `COC(=O)CNC(=O)c1cccc(NC(=O)c2cc(-c3cc(OC)c(OC)c(OC)c3)nc3ccccc23)c1`: “active”; `COc1cc(-c2cc(C(=O)Nc3cccc(C(N)=O)c3)c3ccccc3n2)cc(OC)c1OC`: “inactive”; `COc1ccccc1CN1C(=O)c2ccccc2N2C(=O)c3c(ccc(OC)c3OC)C12` (configuration not stated): “inactive”.
Consider `COc1cc(-c2cc(C(=O)Nc3cccc(C(C)=O)c3)c3cc(Br)ccc3n2)cc(OC)c1OC`, for which the outcome was inactive.
Next, `COc1cc(-c2cc(C(=O)Nc3cccc(C(=O)N(C)C)c3)c3ccccc3n2)cc(OC)c1OC`: “inactive”; `CCOC(=O)c1cccc(NC(=O)c2cc(-c3cc(OC)c(OC)c(OC)c3)nc3ccc(F)cc23)c1`: “inactive”.
Next, `COc1ccc(NC(=O)CNC(=O)c2cc(-c3cc(OC)c(OC)c(OC)c3)nc3ccccc23)cc1`: “inactive”; `COc1cc(-c2cc(C(=O)NCC(=O)Nc3cccc(C(C)=O)c3)c3ccccc3n2)cc(OC)c1OC`: “active”; `COc1cc(-c2cc(C(=O)Nc3cccc(C(=O)Nc4ccccc4)c3)c3ccccc3n2)cc(OC)c1OC`: “active”.
Next, `COc1ccc2c(c1OC)C(=O)N1c3ccccc3C(=O)N(Cc3ccccc3)C21` (configuration not stated): “inactive”; `COc1ccc2nc(-c3cc(OC)c(OC)c(OC)c3)cc(C(=O)NCC(=O)Nc3ccc(C(C)=O)cc3)c2c1`: “active”; `CCOC(=O)c1cccc(NC(=O)CNC(=O)c2cc(-c3cc(OC)c(OC)c(OC)c3)nc3ccc(C)cc23)c1`: “active”.
For the compound `COc1cc(-c2cc(C(=O)Nc3cccc(C(=O)O)c3)c3ccccc3n2)cc(OC)c1OC`, the compound was called inactive.
Next, `COc1cc(-c2cc(C(=O)NCC(=O)Nc3ccc(C(C)=O)cc3)c3cc(F)ccc3n2)cc(OC)c1OC`: “inactive”; `COc1cc(-c2cc(C(=O)Nc3cccc(C(=O)NC4CC4)c3)c3ccccc3n2)cc(OC)c1OC`: “inactive”.
Next, `COc1ccc2c(c1OC)C(=O)N1c3ccccc3C(=O)N(Cc3ccccc3F)C21` (configuration not stated): “inactive”.
On to `COc1ccc2c(c1OC)C(=O)N1c3ccccc3C(=O)N(Cc3ccc(C)cc3)C21` (configuration not stated), for which the result was inactive.
`COc1ccc2c(c1OC)C(=O)N1c3ccccc3C(=O)N(Cc3c(Cl)cccc3Cl)C21` (configuration not stated): the compound was classed as inactive.
Next, `CCOC(=O)c1cccc(NC(=O)c2cc(-c3cc(OC)c(OC)c(OC)c3)nc3ccc(C)cc23)c1`: “inactive”; `CCOC(=O)c1cccc(NC(=O)c2cc(-c3cc(OC)c(OC)c(OC)c3)nc3ccccc23)c1`: “inactive”; `COc1cc(-c2cc(C(=O)NCC(=O)Nc3cccc(C(C)=O)c3)c3cc(Br)ccc3n2)cc(OC)c1OC`: “active”.
Next, `COc1cc(-c2cc(C(=O)Nc3cccc(-c4nn[nH]n4)c3)c3ccccc3n2)cc(OC)c1OC`: “inactive”; `CCOC(=O)c1cccc(NC(=O)c2cc(-c3cc(OC)c(OC)c(OC)c3)nc3ccc(Cl)cc23)c1`: “inactive”; `COc1cc(-c2cc(C(=O)NCC(=O)Nc3cccc(C(C)=O)c3)c3cc(F)ccc3n2)cc(OC)c1OC`: “active”.
Next, `CCOC(=O)c1cccc(NC(=O)CNC(=O)c2cc(-c3cc(OC)c(OC)c(OC)c3)nc3ccc(F)cc23)c1`: “active”.
As to `COc1ccc2c(c1OC)C(=O)N1c3ccccc3C(=O)N(Cc3ccc(F)cc3)C21` (configuration not stated), the outcome was inactive.
`CCOC(=O)c1cccc(NC(=O)CNC(=O)c2cc(-c3cc(OC)c(OC)c(OC)c3)nc3ccc(OC)cc23)c1`: the result was active.
Take `COc1cccc(CNC(=O)CNC(=O)c2cc(-c3cc(OC)c(OC)c(OC)c3)nc3ccccc23)c1`: the result was inactive.
Next, `COc1cc(-c2cc(C(=O)Nc3cccc(C(C)=O)c3)c3cc(F)ccc3n2)cc(OC)c1OC`: “inactive”.
Next, `COc1cc(-c2cc(C(=O)Nc3cccc(C(=O)N4CCOCC4)c3)c3ccccc3n2)cc(OC)c1OC`: “inactive”.
